Experimental data reported in PubChem BioAssay AID504710 (Sanford-Burnham Center for Chemical Genomics, 2011).
Values without a mark were called inactive. Activity calls are given as the source filed them.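 How the source made its calls: active means inhibition reaching about 16% in any single replicate (limit read from the data); inactive means the rest.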

Target: Hexokinase HKDC1 (Homo sapiens) (UniProt Q2TB90)
Assay: compounds lowering human HKDC1 activity – biochemical, single concentration, confirmation (AID 504710)
Conditions: recombinant HKDC1, G6PDH/diaphorase/resazurin fluorescence; at 20 µM; active compounds read high

Hexokinase HKDC1 (Homo sapiens), sequence (Q2TB90 whole entry, looked up): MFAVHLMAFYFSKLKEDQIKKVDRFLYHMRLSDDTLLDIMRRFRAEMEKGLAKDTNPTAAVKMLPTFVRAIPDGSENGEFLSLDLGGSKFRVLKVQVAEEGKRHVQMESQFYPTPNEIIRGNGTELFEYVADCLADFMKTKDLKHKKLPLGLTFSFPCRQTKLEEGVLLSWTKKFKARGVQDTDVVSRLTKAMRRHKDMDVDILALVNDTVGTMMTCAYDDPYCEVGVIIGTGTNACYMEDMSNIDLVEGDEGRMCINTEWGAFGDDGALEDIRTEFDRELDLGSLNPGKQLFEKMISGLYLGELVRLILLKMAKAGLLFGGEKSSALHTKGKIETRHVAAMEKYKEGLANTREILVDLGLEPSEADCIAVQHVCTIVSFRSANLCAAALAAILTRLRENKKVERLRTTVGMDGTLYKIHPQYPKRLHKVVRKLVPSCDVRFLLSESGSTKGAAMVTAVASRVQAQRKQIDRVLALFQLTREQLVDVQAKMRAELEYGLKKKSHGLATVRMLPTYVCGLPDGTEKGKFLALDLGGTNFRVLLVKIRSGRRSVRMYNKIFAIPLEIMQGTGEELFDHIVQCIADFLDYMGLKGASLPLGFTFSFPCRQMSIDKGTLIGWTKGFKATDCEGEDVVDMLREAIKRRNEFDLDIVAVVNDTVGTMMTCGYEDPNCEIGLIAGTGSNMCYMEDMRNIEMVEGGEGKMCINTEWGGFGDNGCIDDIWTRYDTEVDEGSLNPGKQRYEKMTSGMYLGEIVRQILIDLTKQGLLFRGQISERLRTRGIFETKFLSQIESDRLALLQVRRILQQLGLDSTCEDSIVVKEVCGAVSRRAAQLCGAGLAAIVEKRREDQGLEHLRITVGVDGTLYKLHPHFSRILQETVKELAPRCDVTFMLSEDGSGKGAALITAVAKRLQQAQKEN

Question: `Cc1cc(C)c(S(=O)(=O)Nc2cc(SCC(=O)O)c(O)c3ccccc23)cc1C` was tested. Which inhibition did it give?
Answer: 41.5% (active)

Question: `COC(=O)c1c(NC(C)=O)sc(Cc2ccccc2)c1C` was tested. Which inhibition did it give?
Answer: -37.8%

Question: With `CCN=C1NN=C(c2ccc(C)cc2)CS1` as the molecule, how does the inhibition read?
Answer: -52%

Question: How did the inhibition turn out when `O=S(=O)(O)c1ccc(O)c2cc(Nc3ccccc3)ccc12` was run?
Answer: 44.1% (active)

Question: With `O=C1C=CC(=O)c2c(O)c(CO)c(CO)c(O)c21` as the molecule, how does the inhibition read?
Answer: 39.3% (active)

Question: `CCOC(=O)c1ccc(NC(=O)CSc2n[nH]c(-c3ccncc3)n2)cc1` was tested. Which inhibition did it give?
Answer: 50.3% (active)

Question: Which inhibition does the source give for `Oc1ccc(O)c(Cc2nc3ccccc3[nH]2)c1` here?
Answer: 56% (active)

Question: For `CCOC(=O)C1=C(Cc2ccc(Cl)cc2)C(=O)c2ccccc2C1=O`, which inhibition is on record?
Answer: 39.3% (active)

Question: With `CC(=O)n1cc(N(C(=O)CCl)c2ccc([N+](=O)[O-])cc2)c2ccccc21` as the molecule, how does the inhibition read?
Answer: 40.9% (active)

Question: With `CC(=NNC(=S)SCc1ccccc1)c1ccccn1` as the molecule, how does the inhibition read?
Answer: -28.3%

Question: For `CCCOc1ccc(/C=N/NC(=S)Nc2ccccc2[N+](=O)[O-])c(O)c1`, which inhibition is on record?
Answer: -47.6%

Question: `N#Cc1ccc(CSc2nnc(NC(=O)c3ccc4ncsc4c3)s2)cc1` was tested. Which inhibition did it give?
Answer: 40.7% (active)

Question: For `NC(=O)C1CCN(C2=C(Cl)C(=O)c3ccccc3C2=O)CC1`, which inhibition is on record?
Answer: 73% (active)

Question: How did the inhibition turn out when `CCC1=NN2C(=N)/C(=C\c3ccc(OCc4cc(=O)n5nc(CC)sc5n4)c(OC)c3)C(=O)N=C2S1` was run?
Answer: 22.8% (active)

Question: With `Cc1ccc(C)c(S(=O)(=O)Nc2cc(SCC(=O)O)c(O)c3ccccc23)c1` as the molecule, how does the inhibition read?
Answer: 55.2% (active)

Question: `COc1ccc(N=C2NN=C(c3ccc4c(c3)OCCO4)CS2)cc1` was tested. Which inhibition did it give?
Answer: -33.1%

Question: For `Cc1ccc2cc(CCNC(=O)c3ccc(S(=O)(=O)N4CCCCC4)cc3)c(=O)[nH]c2c1`, which inhibition is on record?
Answer: 39.8% (active)

Question: With `C=CCN1C=C2C(=O)C(C)(OC(=O)CCC(=O)OC)C(=O)C(Br)=C2C=C1c1ccc(OC)cc1` (stereo unspecified) as the molecule, how does the inhibition read?
Answer: 57.5% (active)

Question: For `COC(=O)c1cc(C)nc2c1C(=O)C(=O)C=C2N1CCOCC1`, which inhibition is on record?
Answer: 65.8% (active)

Question: Which inhibition does the source give for `O=C(CNC(=O)/C=C/c1ccco1)N=Nc1c(O)[nH]c2ccccc12` here?
Answer: 39% (active)

Question: Which inhibition does the source give for `CCn1cc(C(=O)NCc2ccc3c(c2)OCO3)c2cc(OC)c(OC)cc2c1=O` here?
Answer: 45.9% (active)
